Experimental data reported in PubChem BioAssay (NCI).
Compounds without any hit were thinned out: in the full panel of roughly 83,000, 20% have a hit.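 Note: values are percent growth. 100 is the growth of untreated cells, values between 100 and 0 indicate rising inhibition; between -100 and 0 indicates cell death.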 A number with no mark means an inactive call. Active and inactive are the calls of the source. How the source made its calls: active means growth percent below 10; inactive means the rest.

System: HL-60(TB) leukemia
Assay: NCI-60 one-dose screen, 48 h (100 = growth as untreated, 0 = no growth, -100 = all killed)
Details: 10 µM unless noted

Row | SMILES | growth
1 | COc1ccc(C(=O)CSc2nc(-c3cc(OC)ccc3OC)cc(-c3ccc(Cl)cc3)c2C#N)cc1 | 106%
2 | COc1ccc(Br)cc1NC(=O)Nc1cccc2c1ccn2Cc1ccnc(N)c1 | 10.5%
3 | C=CCc1cc(OC)c(OC)c(OC)c1 | 78.7%
4 | CCc1c2c(nc3ccc(OC(=O)N4CCC(N5CCCCC5)CC4)cc13)-c1cc3c(c(=O)n1C2)COC(=O)[C@]3(O)CC | -14% (active)
